PubChem BioAssay (NCATS)
Inconclusive results are not listed. Active and inactive are the calls of the source. The call rests on the fitted dose curve; in most records, active means well fitted curve in the direction sought with a large enough effect; inconclusive means small, poorly fitted or top-dose-only effect, or another doubt; inactive means no such curve, though single readings can be large; an effect the other way counts as inactive or inconclusive.

Tests used:
[1] = qHTS of pediatric cancer cell lines to identify multiple opportunities for drug repurposing: Primary screen for LAN-5 cells (AID 1347100); further: potency means the concentration at half of the fitted maximal effect
Procedure, shortened: (§1)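 Viability after 48 h compound treatment at 37C, 500-1,000 cells/well, read as ATP luminescence with CellTiter-Glo. Primary screens used 11-point (MIPE, 0.78 nM-46 µM) or 8-point (NPC, 0.59 nM-46 µM) final concentrations; follow-up screens used 11-point dilutions.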

[2] = qHTS of pediatric cancer cell lines to identify multiple opportunities for drug repurposing: Primary screen for BT-12 cells (AID 1347101); further: nearly all actives have a fitted effect of over 25% in size; further: potency means the concentration at half of the fitted maximal effect
Procedure, shortened: (§2)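 Cells (500-1,000/well) rested 5 h, then received compounds for 48 h; metabolically active cells were measured by CellTiter-Glo luminescence. Final concentrations spanned up to 46 µM (MIPE, 11-point) or 0.59 nM-46 µM (NPC, 8-point) in primary screens, 11-point in follow-ups.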

[3] = qHTS of pediatric cancer cell lines to identify multiple opportunities for drug repurposing: Primary screen for Rh18 cells (AID 1347102); further: nearly all actives have a fitted effect of over 65% in size; further: potency means the concentration at half of the fitted maximal effect
Procedure, shortened: as §1

[4] = qHTS of pediatric cancer cell lines to identify multiple opportunities for drug repurposing: Primary screen for OHS-50 cells (AID 1347103); further: nearly all actives have a fitted effect of over 40% in size; further: potency means the concentration at half of the fitted maximal effect
Procedure, shortened: as §2

[5] = qHTS of pediatric cancer cell lines to identify multiple opportunities for drug repurposing: Primary screen for RD cells (AID 1347104); further: nearly all actives have a fitted effect of over 55% in size; further: potency means the concentration at half of the fitted maximal effect
Procedure, shortened: (§3)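 Quantitative HTS format: each compound titrated (MIPE 11 points from 0.78 nM, NPC 8 points from 0.59 nM) onto cells plated 5 hours earlier. After 48 h at 37 degrees C, CellTiter-Glo luminescence was recorded.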

[6] = qHTS of pediatric cancer cell lines to identify multiple opportunities for drug repurposing: Primary screen for MG 63 (6-TG R) cells (AID 1347105); further: nearly all actives have a fitted effect of over 50% in size; further: potency means the concentration at half of the fitted maximal effect
Procedure, shortened: as §3

[7] = qHTS of pediatric cancer cell lines to identify multiple opportunities for drug repurposing: Primary screen for Rh30 cells (AID 1347107); further: nearly all actives have a fitted effect of over 75% in size; further: potency means the concentration at half of the fitted maximal effect
Procedure, shortened: as §1

[8] = qHTS of pediatric cancer cell lines to identify multiple opportunities for drug repurposing: Primary screen for Rh41 cells (AID 1347108); further: nearly all actives have a fitted effect of over 70% in size; further: potency means the concentration at half of the fitted maximal effect
Procedure, shortened: as §3

[9] = qHTS of pediatric cancer cell lines to identify multiple opportunities for drug repurposing: Confirmatory screen for SK-N-MC cells (AID 1347111);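 further: potency means the concentration at half of the fitted maximal effect; cells exposed to compound for 48 h before the readout; nearly all actives have a fitted effect of over 70% in size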
Procedure, shortened: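 SK-N-MC cells at 500-1,000 cells/well in growth media were pre-incubated 5 h, then exposed to compounds at 11-point dilutions for 48 h at 37 degrees C, 5% CO2. Viability was read as CellTiter-Glo luminescence.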

[10] = qHTS of pediatric cancer cell lines to identify multiple opportunities for drug repurposing: Confirmatory screen for DAOY cells (AID 1347114); further: potency means the concentration at half of the fitted maximal effect; nearly all actives have a fitted effect of over 65% in size
Procedure, shortened: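 Viability measured as metabolically active cells via CellTiter-Glo luminescence following 48 hours of compound exposure, 11-point dilutions in confirmatory testing. 500-1,000 cells/well plated 5 hours before dosing; controls were DMSO and 2.3 µM bortezomib.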

[11] = qHTS of pediatric cancer cell lines to identify multiple opportunities for drug repurposing: Confirmatory screen for NB-EBc1 cells (AID 1347115); further: nearly all actives have a fitted effect of over 45% in size; further: potency means the concentration at half of the fitted maximal effect
Procedure, shortened: as §1

[12] = qHTS of pediatric cancer cell lines to identify multiple opportunities for drug repurposing: Confirmatory screen for MG 63 (6-TG R) cells (AID 1347119); further: nearly all actives have a fitted effect of over 55% in size; further: potency means the concentration at half of the fitted maximal effect
Procedure, shortened: as §1

[13] = qHTS of pediatric cancer cell lines to identify multiple opportunities for drug repurposing: Confirmatory screen for control Hh wild type fibroblast cells (AID 1347121); further: nearly all actives have a fitted effect of over 70% in size; further: potency means the concentration at half of the fitted maximal effect
Procedure, shortened: as §1

[14] = qHTS of pediatric cancer cell lines to identify multiple opportunities for drug repurposing: Confirmatory screen for A673 cells (AID 1347110); further: potency means the concentration at half of the fitted maximal effect; nearly all actives have a fitted effect of over 65% in size
Procedure, shortened: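 qHTS titration format: primary MIPE 0.78 nM-46 µM (11 pts), NPC 0.59 nM-46 µM; confirmation 11 pts. 48 h, CTG luminescence.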

[15] = qHTS of pediatric cancer cell lines to identify multiple opportunities for drug repurposing: Primary screen for control Hh wild type fibroblast cells (AID 1347106);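 further: series mostly up to about 46 µM; a drop in luminescence marks cytotoxicity and a rise apparent proliferation; nearly all actives have a fitted effect of over 55% in size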
Procedure, shortened: as §1

[16] = qHTS of pediatric cancer cell lines to identify multiple opportunities for drug repurposing: Confirmatory screen for NB1643 cells (AID 1347109); further: potency means the concentration at half of the fitted maximal effect; nearly all actives have a fitted effect of over 45% in size
Procedure, shortened: as §1

[17] = qHTS of pediatric cancer cell lines to identify multiple opportunities for drug repurposing: Confirmatory screen for LAN-5 cells (AID 1347113); further: nearly all actives have a fitted effect of over 65% in size; further: potency means the concentration at half of the fitted maximal effect
Procedure, shortened: as §1

[18] = qHTS of pediatric cancer cell lines to identify multiple opportunities for drug repurposing: Confirmatory screen for BT-37 cells (AID 1347117); further: potency means the concentration at half of the fitted maximal effect; nearly all actives have a fitted effect of over 55% in size
Procedure, shortened: as §1

[19] = qHTS of pediatric cancer cell lines to identify multiple opportunities for drug repurposing: Confirmatory screen for TC32 cells (AID 1347118)
Procedure, shortened: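 qHTS, TC32, 48 h drug treatment, CellTiter-Glo luminescence as a proxy for metabolically active cells; primary top concentration 46 µM (MIPE 11-pt, NPC 8-pt); confirmatory 11-pt.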

[20] = qHTS of pediatric cancer cell lines to identify multiple opportunities for drug repurposing: Confirmatory screen for BT-12 cells (AID 1347112)
Procedure, shortened: as §1

Measured: Potency

O=c1[nH]nc(OCCCc2ccc(Cl)cc2)c(NCc2cccnc2)c1Br
active: [1] 18700 nM | [2] 27.3 µM | [3] 23.5 µM | [4] 19.3 µM | [5] 14.8 µM | [6] 18.7 µM | [7] 23.5 µM | [8] 18.7 µM | [9] 16.5 µM | [10] 5.22 µM | [11] 13.1 µM | [12] 5.22 µM | [13] 10.4 µM

CC1(COc2ccc3c(c2)ncn3-c2ccc3cccc(N4CCC(N)CC4)c3n2)COC1
active: [1] 1 nM | [2] 6.11 µM | [3] 10.5 µM | [4] 13.7 µM | [5] 0.59 µM | [14] 7.37 µM | [10] 20.8 µM
inactive: [7] | [11] | [12]

C=C[C@@H]1CN2CCC1C[C@@H]2C(O)c1ccnc2ccc(OC)cc12 (stereo partly drawn)
inactive: [1] | [2] | [3] | [4] | [6] | [15] | [7]

CC(C)(C)c1nc(-c2cccc(NS(=O)(=O)c3c(F)cccc3F)c2F)c(-c2ccnc(N)n2)s1
inactive: [1] | [2] | [3] | [4] | [6]

N[C@@H](CC(=O)N1CCn2c(nnc2C(F)(F)F)C1)Cc1cc(F)c(F)cc1F
inactive: [1] | [2] | [3] | [4] | [6] | [15] | [7]

Cc1cc2nc3c(=O)[nH]c(=O)nc-3n(CC(O)C(O)C(O)CO)c2cc1C (stereo not drawn)
inactive: [1] | [2] | [3] | [4] | [6] | [15] | [7] | [8]

Cc1ccc(C(=O)N(CCCN)[C@@H](c2oc3cc(Cl)ccc3c(=O)c2Cc2ccccc2)C(C)C)cc1
active: [1] 1 nM | [2] 0.001 µM | [3] 26.4 µM | [4] 0.001 µM | [16] 6.57 µM | [14] 0.0019 µM | [9] 0.0059 µM | [17] 14.7 µM | [10] 0.0052 µM | [11] 8.27 µM | [18] 0.0117 µM | [19] 0.0104 µM | [12] 0.0233 µM
inactive: [6] | [15] | [7]

CC(C)N(CCCNC(=O)Nc1ccc(C(C)(C)C)cc1)C[C@H]1O[C@@H](n2cc(Br)c3c(N)ncnc32)[C@H](O)[C@H]1O
active: [1] 23500 nM | [2] 24.3 µM | [3] 20.9 µM | [4] 24.3 µM | [5] 29.6 µM | [8] 18.7 µM

CCCCCCCCCCCCCCCC(=O)O[C@H]1[C@@H](O)[C@@H](O)[C@@H]([C@H](NC(=O)[C@@H]2C[C@@H](CCC)CN2C)[C@H](C)Cl)O[C@@H]1SC
inactive: [1] | [2] | [3] | [4] | [6] | [15] | [7]

O=C(O)c1nc(=O)[nH]c(=O)[nH]1
inactive: [1] | [2] | [3] | [4] | [6] | [15] | [7] | [8]

NC[C@H]1O[C@H](O[C@@H]2[C@@H](O)[C@@H](O[C@H]3O[C@H](CO)[C@@H](O)[C@H](N)[C@@H]3O)[C@H](N)C[C@@H]2N)[C@H](O)[C@@H](O)[C@H]1O
inactive: [1] | [2] | [3] | [4] | [6] | [15] | [7] | [8]

CO[C@H]1/C=C\O[C@@]2(C)Oc3c(C)c(O)c4c(O)c(c(C=NN5CCN(C6CCCC6)CC5)c(O)c4c3C2=O)NC(=O)C(C)=CC=C[C@H](C)[C@H](O)[C@@H](C)[C@@H](O)[C@@H](C)[C@H](OC(C)=O)[C@H]1C
active: [1] 1 nM | [2] 0.137 µM | [3] 0.118 µM | [4] 0.193 µM | [6] 0.59 µM | [8] 0.148 µM | [16] 23.3 µM | [9] 20.8 µM | [18] 26.1 µM | [19] 20.8 µM
inactive: [17] | [12]

CC[C@H](NC(=O)[C@H](C)NC)C(=O)N1C[C@@H](O)C[C@H]1Cc1c(-c2[nH]c3cc(F)ccc3c2C[C@H]2C[C@H](O)CN2C(=O)[C@H](CC)NC(=O)[C@H](C)NC)[nH]c2cc(F)ccc12
active: [1] 372 nM | [2] 0.273 µM | [4] 0.432 µM | [14] 7.37 µM | [20] 18.5 µM | [10] 5.22 µM | [19] 2.93 µM
inactive: [3] | [7] | [8] | [11] | [13]

CCCCCOC(=O)Nc1nc(=O)n([C@@H]2O[C@H](C)[C@@H](O)C2O)cc1F (stereo partly drawn)
inactive: [1] | [2] | [3] | [4] | [5] | [15] | [7]

COc1ccc(C=CC(=O)Nc2ccccc2C(=O)O)cc1OC
inactive: [1] | [2] | [3] | [4] | [6] | [15] | [8]
